Screening data from PubChem BioAssay.
This excerpt belongs to a sample that is enriched for hits.
HT1080 IDH1KD tx = qHTS for induction of synthetic lethality in tumor cells producing 2HG: qHTS for the HT-1080-IDH1KD cell line. AID 686971, 2013. Potency, µM (doses to about 46.1 µM), for inactives: at the highest dose activity, negative = toxicity, hits mostly cytotoxic. 360,000 tested, 2% active. HT-1080 IDH1 knockdown viability, ATP luminescence, 48 h;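 note: potency is the fitted concentration of half-maximal effect; 0% = DMSO wells and -100% = cell-free medium wells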
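In this qHTS, HT-1080 cells depleted of IDH1 are exposed for 48 h at 37 °C to compound titrations. Toxicity is scored from CellTiter-Glo luminescence, with DMSO as full viability and medium alone as none.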
IL1B secr inh = qHTS for Inhibitors of Inflammasome Signaling: IL-1-beta AlphaLISA Primary Screen | AID 743279, 2014 | THP-1 LPS/ATP IL-1B secretion, AlphaLISA, 16 h; hits give low values | 360,000 tested, 4.7% active | activity change, % at 57.5 µM; in the data active = activity change below about -50%; inconclusive = mostly about -30% to -49%
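Secreted IL-1B measured by AlphaLISA bead assay after 16 h compound exposure of THP-1 cells; compounds (final up to 57.5 uM) added 1 h before LPS (250 ng/mL) and ATP (1.25 mM) stimulation; lower signal means less secretion.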
HT1080NT lethal = qHTS for induction of synthetic lethality in tumor cells producing 2HG: qHTS for the HT-1080-NT fibrosarcoma cell line; HT-1080-NT fibrosarcoma viability, CellTiter-Glo ATP luminescence, 48 h; Potency, µM (series often up to 46.1 µM), without a hit: at the highest dose activity, negative = less viability, usual class: cytotoxic; 360,000 tested, 1.6% active; AID 686970, 2013;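 note: NT is the 2HG producing partner of a matched IDH1 knockdown line; potency is the fitted concentration of half-maximal effect; 0% = DMSO-treated cells and -100% = media-only wells without cells; nearly all actives have a fitted effect of over 55% in size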
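750 cells/well, RPMI + 5% FBS; 2 h settle, compound pin-transfer, 48 h at 37 degrees C. CellTiter-Glo 10 min RT, luminescence. Normalized to DMSO and media-only wells.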
ALOX12 inh = Primary qHTS assay for inhibitors of human arachidonate 12S-lipoxygenase (ALOX12): Round 2 | AID 1671190, 2021 | 580,000 tested, 1.1% active | Potency, µM (top dose mostly 108 µM), for inactives: at the highest dose activity change, negative = inhibition, usual class: inhibitors | Polyunsaturated fatty acid lipoxygenase ALOX12 (Homo sapiens), P18054 | purified 12hLO, xylenol orange hydroperoxide absorbance; note: potency is the fitted concentration of half-maximal effect
Target sequence (P18054 whole entry, looked up): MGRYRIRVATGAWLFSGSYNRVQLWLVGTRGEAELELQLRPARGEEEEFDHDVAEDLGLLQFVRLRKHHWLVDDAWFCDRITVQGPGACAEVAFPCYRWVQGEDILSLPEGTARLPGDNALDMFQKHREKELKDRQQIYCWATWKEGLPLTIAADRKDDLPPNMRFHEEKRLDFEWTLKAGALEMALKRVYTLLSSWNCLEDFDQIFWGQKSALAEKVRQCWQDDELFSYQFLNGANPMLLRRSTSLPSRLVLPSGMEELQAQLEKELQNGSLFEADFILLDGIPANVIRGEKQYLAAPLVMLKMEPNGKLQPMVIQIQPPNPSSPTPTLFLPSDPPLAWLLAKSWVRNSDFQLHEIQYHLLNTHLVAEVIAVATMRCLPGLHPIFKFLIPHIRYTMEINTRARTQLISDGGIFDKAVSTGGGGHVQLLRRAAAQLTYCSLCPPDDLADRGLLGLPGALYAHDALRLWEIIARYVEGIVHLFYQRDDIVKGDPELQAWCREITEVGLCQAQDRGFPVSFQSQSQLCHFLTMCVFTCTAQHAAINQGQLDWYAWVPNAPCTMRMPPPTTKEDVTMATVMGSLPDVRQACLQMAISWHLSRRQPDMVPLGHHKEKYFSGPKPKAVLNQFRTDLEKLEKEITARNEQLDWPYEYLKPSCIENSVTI
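Purified human 12hLO at 150 nM in 25 mM Hepes, 0.01% Triton X-100, pH 7.0, preincubated 15 min at room temperature with compound. Reaction started with 40 uM arachidonic acid, 30 min at room temperature. Hydroperoxide measured by Fe-xylenol orange, 573/405 nm absorbance ratio.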
DT40 TDP1 no CPT = qHTS for Inhibitors of human tyrosyl-DNA phosphodiesterase 1 (TDP1): qHTS in cells in absence of CPT | DT40 Tdp1-/- hTDP1 cells, no CPT, ATP luminescence, 48 h | Potency, µM (top dose mostly 46.2 µM), without a hit: top-dose activity change, negative = growth inhibition, usual class: inhibitors | 420,000 tested, 15% active; note: potency is the fitted concentration of half-maximal effect; nearly all actives have a fitted effect of over 55% in size
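Stably hTDP1-transfected Tdp1-null chicken DT40 cells were treated with library compounds minus camptothecin and grown for at least 48 hr at 37 °C, after which cellular ATP was quantified by luminescence.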
DT40 TDP1 CPT = qHTS for Inhibitors of human tyrosyl-DNA phosphodiesterase 1 (TDP1): qHTS in cells in presence of CPT; chicken DT40 Tdp1-/-;hTDP1 cells + 20 nM CPT, ATP luminescence, 48 h; Potency, µM (series often up to 46.2 µM), for inactives: top-dose activity change, negative = growth inhibition, actives largely listed as inhibitors; 420,000 tested, 12% active; AID 686979, 2013; note: potency is the fitted concentration of half-maximal effect; nearly all actives have a fitted effect of over 55% in size
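Chicken DT40 Tdp1-/- cells stably complemented with human TDP1 were seeded at 400 cells/well in medium containing 20 nM camptothecin, exposed to pin-transferred compounds, and grown at 37 °C for at least 48 hr. Viability was read as ATP luminescence.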
Starred values were filed as active, the others as inactive; [ ] = another dose, or the depositor's remark. Unless noted, calls come from the whole dose curve; as a rule, active = well fitted curve in the direction sought with a large enough effect; inconclusive = small, poorly fitted or top-dose-only effect, or another doubt; inactive = no such curve, though single readings can be large; an effect the other way counts as inactive or inconclusive. Unless noted, % is set by controls: 0 for no effect and ±100 for the full control effect.

What do the screens show for `CCN1C(=O)C2CC3(CCN(S(=O)(=O)c4ccc5c(c4)CCC5)CC3)CN2C1=O` (configuration not stated)?
ALOX12 inh: 3%

What do the screens show for `Cc1cccc(CN2C(=O)c3ccccc3Sc3ccc(C(=O)NC4CCCCC4)cc32)c1`?
ALOX12 inh: -29%; DT40 TDP1 no CPT: inconclusive; DT40 TDP1 CPT: -9%

Results for COc1ccc2cc(CNC(=O)c3ccc4c(c3)NC(=O)CCS4)ccc2c1 ?
ALOX12 inh: 18%

How did O=C(CCl)N(c1ccccc1)C1CCS(=O)(=O)C1 (configuration not stated) do in these assays?
HT1080 IDH1KD tx: 18µM*; IL1B secr inh: -89*; HT1080NT lethal: inconclusive; ALOX12 inh: 5%; DT40 TDP1 no CPT: 8.2µM*; DT40 TDP1 CPT: 8.2µM*

How did CCOc1ccc(Br)cc1C(=O)N/N=C/c1ccccn1 do in these assays?
HT1080 IDH1KD tx: -27%; IL1B secr inh: 31; HT1080NT lethal: -21%; DT40 TDP1 no CPT: inconclusive; DT40 TDP1 CPT: inconclusive

What do the screens show for `CCN(CC)c1ccc(NC(=O)c2ccccc2Br)cc1S(=O)(=O)Nc1ccccc1OC`?
HT1080 IDH1KD tx: 2%; IL1B secr inh: -60*; HT1080NT lethal: 0%; ALOX12 inh: 35µM*; DT40 TDP1 no CPT: 10µM*; DT40 TDP1 CPT: 12µM*

How did Cc1nc(CN2CCN(Cc3cc4n(n3)CCNC4)CC2)cs1 do in these assays?
ALOX12 inh: 64%

What do the screens show for `COc1ccc2c(c1OC)C(Cc1ccccc1)N1CCc3cc4c(cc3C1=C2)OCO4` (configuration not stated)?
DT40 TDP1 no CPT: 3.8µM*; DT40 TDP1 CPT: 3µM*

Results for CCn1c(=O)c(-c2noc(C(=O)N3CCC(c4ccccc4)C3)n2)nn(-c2ccc(F)cc2)c1=O (configuration not stated) ?
ALOX12 inh: 2%

How did COc1ccc(NC(=O)c2c(N)no[n+]2[O-])c(OC)c1 do in these assays?
HT1080 IDH1KD tx: -8%; IL1B secr inh: -4; HT1080NT lethal: 0%; ALOX12 inh: 0%; DT40 TDP1 no CPT: -1%; DT40 TDP1 CPT: 10%

What do the screens show for `CC1CCCC(NC(=O)NC(=O)CCl)C1C` (configuration not stated)?
HT1080 IDH1KD tx: -6%; IL1B secr inh: -63*; HT1080NT lethal: -4%; ALOX12 inh: -6%; DT40 TDP1 no CPT: 3.7µM*; DT40 TDP1 CPT: 3.7µM*

How did Cc1ccc(CCc2nnc(SCC(=O)Nc3cccc(Cl)c3)n2-c2ccccc2)o1 do in these assays?
HT1080 IDH1KD tx: -12%; IL1B secr inh: 1; HT1080NT lethal: -25%; ALOX12 inh: -24%; DT40 TDP1 no CPT: 13µM*; DT40 TDP1 CPT: inconclusive

What do the screens show for `COc1ccc(/C=C/C(=O)CC(O)(c2ccccc2)C(F)(F)F)cc1` (configuration not stated)?
HT1080 IDH1KD tx: inconclusive; IL1B secr inh: inconclusive; HT1080NT lethal: inconclusive; ALOX12 inh: -12%; DT40 TDP1 no CPT: inconclusive; DT40 TDP1 CPT: inconclusive

Results for COc1ccc(-c2csc3nc(-c4cccnc4)nc(N4CCC(C(N)=O)CC4)c23)cc1OC ?
HT1080 IDH1KD tx: inconclusive; IL1B secr inh: -15; HT1080NT lethal: inconclusive; ALOX12 inh: inconclusive; DT40 TDP1 no CPT: inconclusive; DT40 TDP1 CPT: inconclusive

What do the screens show for `CCCCNc1nc2c(c(=O)n(Cc3ccc(Cl)cc3)c(=O)n2C)n1C`?
ALOX12 inh: inconclusive; DT40 TDP1 no CPT: 16µM*; DT40 TDP1 CPT: 21µM*

Results for COc1cc(OC)cc(-c2onc(C)c2C(=O)NC(C)CCc2ccccc2)c1 (configuration not stated) ?
ALOX12 inh: 45%

Results for Nc1ccccc1C(=O)NCCCN1CCN(c2cccc(Cl)c2)CC1 ?
HT1080 IDH1KD tx: -2%; IL1B secr inh: inconclusive; HT1080NT lethal: 9%; ALOX12 inh: inactive; DT40 TDP1 no CPT: -22%; DT40 TDP1 CPT: -14%

How did CN(CC1COc2ccccc2O1)C(=O)c1nn(Cc2ccccc2)c(=O)c2ccccc12 (configuration not stated) do in these assays?
ALOX12 inh: -29%

What do the screens show for `COc1cc(OC)cc(C(=O)NC(C(=O)N2CCc3ccccc3C2)C(C)C)c1` (configuration not stated)?
HT1080 IDH1KD tx: inconclusive; IL1B secr inh: 31; HT1080NT lethal: inconclusive; ALOX12 inh: -2%; DT40 TDP1 no CPT: inconclusive; DT40 TDP1 CPT: 21µM*

Results for O=C(c1cccc(S(=O)(=O)N2CCCC2)c1)N1CCN(c2ccccc2)CC1 ?
HT1080 IDH1KD tx: inconclusive; IL1B secr inh: 13; HT1080NT lethal: inconclusive; ALOX12 inh: -17%; DT40 TDP1 no CPT: inconclusive; DT40 TDP1 CPT: inconclusive

Results for CC(C)(C)C1CCc2c(sc(NC(=O)c3ccco3)c2C(N)=O)C1 (configuration not stated) ?
HT1080 IDH1KD tx: -13%; IL1B secr inh: -22; HT1080NT lethal: -1%; ALOX12 inh: 25%; DT40 TDP1 no CPT: inconclusive; DT40 TDP1 CPT: inconclusive

What do the screens show for `CCOc1ccc(NC(=O)C2CCCN(S(=O)(=O)c3ccc4c(c3)CC(C)N4C(C)=O)C2)cc1` (configuration not stated)?
HT1080 IDH1KD tx: -1%; IL1B secr inh: -1; HT1080NT lethal: -1%; ALOX12 inh: 0%; DT40 TDP1 no CPT: -19%; DT40 TDP1 CPT: inconclusive

What do the screens show for `CN1CCC(N(C)C(=O)c2ccc(Cl)cc2F)CC1`?
ALOX12 inh: -30%

What do the screens show for `Cc1cccc(/C=C/c2onc(C)c2[N+](=O)[O-])n1`?
HT1080 IDH1KD tx: 6.5µM*; IL1B secr inh: -97*; HT1080NT lethal: inconclusive; ALOX12 inh: 3%; DT40 TDP1 no CPT: 2.6µM*; DT40 TDP1 CPT: 2.6µM*

What do the screens show for `Cc1ccc(-c2cn(-c3cccc(Cl)c3)c(S(=O)(=O)CC(=O)Nc3ccccc3F)n2)cc1`?
ALOX12 inh: -23%; DT40 TDP1 no CPT: inconclusive; DT40 TDP1 CPT: inconclusive

What do the screens show for `COc1ccc(C2CC(c3cccc([N+](=O)[O-])c3)=NN2/C(C)=C/C(C)=O)cc1` (configuration not stated)?
HT1080 IDH1KD tx: -4%; IL1B secr inh: 1; HT1080NT lethal: -5%; ALOX12 inh: inconclusive; DT40 TDP1 no CPT: inconclusive; DT40 TDP1 CPT: 16µM*

How did COc1ccc(-c2nc(SCC(=O)NCC3CCCO3)c(-c3ccc(C)cc3)[nH]2)cc1OC (configuration not stated) do in these assays?
ALOX12 inh: -5%; DT40 TDP1 no CPT: inconclusive; DT40 TDP1 CPT: inconclusive
